A549 tox = kills or reduces viability of A549 cells in Nrf2 counter-screen; A549 ARE-Fluc cells, CellTiter-Fluor viability, 18-24 h; actives 0.16% (n = 390,000); Potency, µM (highest dose often 46 µM), for the others: at the top dose activity change, negative = cytotoxicity, hits mostly inhibitors; further: potency means the concentration at half of the fitted maximal effect; on the % scale 0 is the no-effect control and ±100 the full control effect
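A549 ARE-Fluc cells in 5% FBS OPTI-MEM, 5000 cells/well, rested 2 h then exposed to compounds in concentration-response for 18-24 h at 37 °C. Viability by CellTiter-Fluor fluorescence (Ex 405/Em 525) after 30 min; luciferase luminescence (BugLite, 15 min, RT) read afterwards.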
Nrf2 activator = activates Nrf2 signaling. AID 624171. actives 0.31% (n = 410,000). Potency, µM (highest dose often 46.1 µM), for the others: at the highest dose activation, actives largely listed as activators. AREc32 ARE-luciferase reporter (MCF7-derived line), luminescence, 24 h; further: potency means the concentration at half of the fitted maximal effect; % of control where 0% means no effect; nearly all actives have a fitted effect of over 65% in size
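ARE-driven firefly luciferase activity in AREc32 cells measured after a 24 hr compound exposure at 37 deg C, using Steady-Glo reagent and a 30 min room-temperature hold.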
Nrf2 inh = blocks Nrf2 signaling. AID 504444. Potency, µM (top dose mostly 46 µM), inactives show at the highest dose activity change, negative = inhibition, usual class: inhibitors. A549 ARE-Fluc reporter, luciferase luminescence, 18-24 h. actives 2.1% (n = 360,000); further: potency means the concentration at half of the fitted maximal effect; on the % scale 0 is the no-effect control and ±100 the full control effect; nearly all actives have a fitted effect of over 60% in size
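Reporter: ARE-Fluc in A549. Exposure: 18-24 h, 37 °C, 5% CO2, 5% FBS OPTI-MEM. Readouts: fluorescent cytotoxicity (CellTiter-Fluor), then luminescent Nrf2 signal after BugLite.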
LDHA block = inhibitors of human lactate dehydrogenase A; P00338; purified LDHA, NADH/diaphorase-resazurin fluorescence; hits give low values; activity change, % (values are at about 110 or 230 µM); actives 0.15% (n = 480,000); in the data active means activity change below about -30%; inconclusive means mostly about -25% to -30%;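 further: plate controls were DMSO wells for no effect and wells without enzyme for full effect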
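Resorufin fluorescence (ex540/em590), read at 0 and 20 min after diaphorase/resazurin addition, reports the NADH left after a 5 min room-temperature reaction of 2 nM human LDH5 with 0.06 mM NADH and 0.2 mM pyruvate.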
ALOX12 inh = inhibitors of human 12S-lipoxygenase ALOX12. Potency, µM (top dose mostly 108 µM), for the others: at the highest dose activity change, negative = inhibition, most hits filed as inhibitors. actives 1.1% (n = 580,000). purified 12hLO, xylenol orange hydroperoxide absorbance; further: potency means the concentration at half of the fitted maximal effect; on the % scale 0 is the no-effect control and ±100 the full control effect
Target sequence (P18054 whole entry, looked up): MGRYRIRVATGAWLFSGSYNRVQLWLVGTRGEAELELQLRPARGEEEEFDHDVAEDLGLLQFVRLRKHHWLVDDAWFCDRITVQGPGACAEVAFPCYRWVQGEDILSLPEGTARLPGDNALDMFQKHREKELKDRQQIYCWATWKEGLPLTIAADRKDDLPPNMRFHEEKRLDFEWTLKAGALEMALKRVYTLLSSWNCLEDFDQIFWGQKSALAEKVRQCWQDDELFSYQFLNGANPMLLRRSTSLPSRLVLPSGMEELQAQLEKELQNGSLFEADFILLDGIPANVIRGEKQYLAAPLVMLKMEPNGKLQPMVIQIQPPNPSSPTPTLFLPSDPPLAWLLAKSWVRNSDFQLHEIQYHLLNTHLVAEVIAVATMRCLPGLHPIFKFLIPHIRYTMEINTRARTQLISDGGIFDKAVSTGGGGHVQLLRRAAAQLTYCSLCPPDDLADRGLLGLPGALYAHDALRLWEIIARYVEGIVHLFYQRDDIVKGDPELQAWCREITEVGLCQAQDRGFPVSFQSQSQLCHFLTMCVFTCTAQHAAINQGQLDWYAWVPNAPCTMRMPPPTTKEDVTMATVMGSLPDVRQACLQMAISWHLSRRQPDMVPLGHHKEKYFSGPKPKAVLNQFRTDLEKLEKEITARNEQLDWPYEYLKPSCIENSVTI
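Hydroperoxide product was detected by ferrous iron/xylenol orange as the 573 to 405 nm absorbance ratio. Arachidonic acid at 40 uM (final) was turned over for 30 min at room temperature by 150 nM human 12hLO, pH 7.0 Hepes buffer, after 15 min compound preincubation.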
ERG Ets-DNA blk = blocks human ERG Ets domain binding to DNA; fluorescence polarization, His-ERG Ets domain / labelled DNA; Potency, µM (titrated, usually from 76.9 µM), inactives show at the highest dose FP activity, negative = inhibition, most hits filed as inhibitors; actives 0.028% (n = 370,000); active means well fitted inhibition curve with a large enough effect in the polarisation, with a control signal flat; inconclusive means small, poorly fitted or top-dose-only effect, or effect the other way, or a change in a side signal; inactive means no such curve, though single readings can be large or run the other way; the % refers to the polarisation;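 further: polarization taken with two DNA probes labelled with fluorescein and Texas red; potency means the concentration at half of the fitted maximal effect; % of control where 0% means no effect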
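His-tagged ERG Ets domain (1 uM in the protein solution; 300mM KCl, 50mM Tris-HCl, 1mM EDTA, 1mM DTT, pH 7.5) received compound, then a probe mix of 5 nM fluorescein-DNA and 100nM Texas-615-DNA. Fluorescence polarization was read for both dyes.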
Active calls of the source: *; ? = inconclusive; / = no result given; [ ] = dose if it differs, or a comment. Sampled rows, rich in hits. Any-hit rate of the full collection: about 2.7%. Unless noted, the call rests on the fitted dose curve; in most records, active means well fitted curve in the direction sought with a large enough effect; inconclusive means small, poorly fitted or top-dose-only effect, or another doubt; inactive means no such curve, though single readings can be large; an effect the other way counts as inactive or inconclusive.

SMILES	A549 tox	Nrf2 activator	Nrf2 inh	LDHA block	ALOX12 inh	ERG Ets-DNA blk
O=C1NN(c2ccc(F)cc2)C(=O)/C1=C\c1cnn(-c2ccccc2)c1	/	/	/	/	-19%	/
Clc1cccc(N/N=C(\Cc2nc3ccccc3[nH]2)c2ccccc2)c1	-18%	10%	-8%	-4	13µM*	-7%
CCn1cnc2c(Nc3cc(F)cc(F)c3)nc(C#N)nc21	-17%	7%	?	2	6%	/
CCOC(=O)C1CCN(S(=O)(=O)c2ccc3c(c2)CC(=O)N3C)CC1	2%	2%	5%	19	45µM*	-4%
O=C(Nc1cccc(-c2csc(-c3ccccc3)n2)c1)c1cccs1	0%	4%	16µM*	2	7%	/
S=c1[nH]nc(Cc2ccccc2)n1Cc1ccco1	-19%	-1%	?	3	35µM*	3%
COc1cccc(C2CC(=O)N3CN(c4ccccc4F)CSC3=C2C#N)c1 (stereo not drawn)	5%	0%	8%	4	8.9µM*	-4%
O=C(CSc1oc(-c2ccccc2)nc1S(=O)(=O)c1ccc(Cl)cc1)c1ccccc1	13%	8%	-14%[9.27 µM]	3	7.9µM*	2%
O=C(/C=C/c1cc(Br)ccc1F)OCC(=O)N1CCCC1	-1%	11µM*	0%	-4	201%	-4%
O=C(/C=C/c1cccnc1)c1ccc2cccc3c2c1CC3	/	/	/	-1	?	/
COc1ccc(N2CCN(C(=O)c3ccc(N(C)S(=O)(=O)c4ccc(OC)cc4)cc3)CC2)cc1	10%	3%	26µM*	-3	8%	2%
CCOc1cccc(C(=O)NC(=S)Nc2ccccc2)c1	18%	3%[9.22 µM]	?	1	14µM*	-7%
CC1(C)CC(=O)C2=C(C1)OC(N)=C(C#N)C2c1ccco1 (stereo not drawn)	/	/	/	-2	-28%	/
Cc1cc(-c2ccccc2)nc(N/N=C/c2ccc(O)cc2)n1	-8%	8.9µM*	-28%	-4	-24%	-1%
CCN(CC)CCNC(=O)c1cc(-c2ccc(Br)s2)nc2ccccc12	-17%	-3%	-1%	-2	?	-9%
COc1cc(OC)c2cc(C(=O)N[C@@H](C)C(=O)Nc3ccc4c(c3)OCCO4)n(C)c2c1	/	/	/	9	?	/
CN(c1ccc(-c2csc(NC3CCCC3)n2)cc1)S(C)(=O)=O	/	/	/	-3	16µM*	/
c1coc(-c2nc(-c3ccc4c(c3)OCCCO4)cs2)c1	/	/	/	6	?	/
CN(Cc1cccs1)C(=O)c1ccc(S(C)(=O)=O)cc1	/	/	/	0	9%	/
CCN(CC)S(=O)(=O)c1cc(NC(=O)Cc2n[nH]c(=O)c3ccccc23)ccc1C	-12%	0%	26µM*	-7	-4%	-19%
CCCCn1c(=O)n(CC(=O)Nc2cc(C)on2)c(=O)c2c1ncn2Cc1ccccc1	/	/	/	1	5%	/
CC(C)(C)c1ccc(C(=O)NC(=S)Nc2nc3c(s2)CCCC3)cc1	3%	0%	?	-9	45µM*	-9%
Cc1ccc(C)c(S(=O)(=O)C(C#N)c2nc3ccccc3nc2N2CC(C)OC(C)C2)c1 (stereo not drawn)	/	-1%	13µM*	-4	?	-15%
COc1ccc(-c2csc(N3N=C(C)CC3c3cc(OC)c(OC)c(OC)c3)n2)cc1 (stereo not drawn)	/	/	/	1	-2%	/
CN(C)CCN1CCN(C2CN(Cc3cn(Cc4cccc(Cl)c4)nn3)S(=O)(=O)C2)CC1 (stereo not drawn)	/	0%	/	8	7.9µM*	/
O=C(O)c1ccc(NC(=S)NC(=O)C(c2ccccc2)c2ccccc2)cc1	-5%	0%	-18%	-12	?	0%
